CYP2C19 activ = cytochrome P450 2C19 (human) activation; P33261; recombinant CYP2C19, luciferin-H EGE luminescence; stronger effect = higher value; 0 = fully inhibited enzyme, 1 = untreated enzyme; activation factor at 5 µM; 96,000 tested, under 10 active; AID 1025;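 active = activation factor of at least 2 at 5 µM in the primary screen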;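 also: 0 = wells with 2.5 mM tranylcypromine and 1 = vehicle-only wells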
CYP2C9 inh = blocks human cytochrome P450 2C9 | P11712 | CYP2C9 Supersomes, luciferin-H conversion, luminescence | inhibition, % at 5 µM | hit rate 20% among 96,000;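 active = blocking of liver enzyme CYP2C9 beyond about 50% at 5 µM, limit read from the data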
Cav3 T inh = human Cav3.2 channel inhibition, primary screen; hit rate 4% among 100,000; B-score at 10 µM; Cav3.2-expressing cells, Fluo-4 calcium fluorescence FDSS; stronger effect = lower value;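 active = single-dose well whose peak fluorescence ratio is a statistical outlier from its plate by either plate-standardised score or position-corrected B-score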
CYP2C9 activ = activators of human CYP2C9; hit rate 1.4% among 96,000; activation factor at 5 µM; recombinant CYP2C9, luciferin-H conversion, luminescence; stronger effect = higher value; factor 1 = untreated enzyme, 0 = blocked;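 active = activation factor of 2 or more for CYP2C9 at a 5 µM dose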;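 also: 0 = sulfaphenazole-blocked wells and 1 = vehicle-only wells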
CYP2C19 inhib = blocks human cytochrome P450 2C19 | hit rate 21% among 96,000 | CYP2C19 Supersomes, luciferin-H EGE luminescence, 30 min | AID 778 | P33261 | inhibition, % at 5 µM;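 active = CYP2C19 inhibition above a set limit at 5 µM in the primary screen, cut at about 50% in these data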;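 also: plate controls were negative control wells for no effect and 2.5 mM tranylcypromine positive control for full effect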
* hit, by the source's call; i = inactive; · = no result given. Compounds with a hit are over-represented: about 27% of the library has one in this group of screens.

SMILES	CYP2C19 activ	CYP2C9 inh	Cav3 T inh	CYP2C9 activ	CYP2C19 inhib
c1ccc(OCCCc2nc(-c3ccccn3)no2)cc1	0.2	33	0.65	0.7	80*
Cc1ccc(C)c(NC(=O)CSc2nnc(CCNC(=O)OC(C)(C)C)o2)c1	0.2	34	·	0.7	80*
Cc1ccc(-c2c(C)n([O-])c3c([n+]2=O)CCCCC3)o1	0.8	0	-0.18	1	19
COc1cc2c(cc1OC)C1=C(C#N)CN(CC(=O)O)CN1CC2	0.7	57*	·	0.4	27
COCC(=O)N1CCN(c2ccc([N+](=O)[O-])cc2)CC1	0.7	3	0.18	1	26
Cc1ccc(SC(C)C(=O)N2CCCC2)cc1 (configuration not stated)	0.2	18	0.38	0.8	76*
COc1ccc(C(C(=O)Nc2ccc(F)cc2)N(C(=O)Cn2nnc3ccccc32)C2CC2)cc1 (configuration not stated)	0.8	29	·	0.7	23
CCCc1cc(-c2n[nH]c(C(=O)OCC)c2-c2cscn2)c(O)cc1O	0.4	67*	0.07	0.3	56*
CCN(CC)CCCN1C(=O)c2oc3ccccc3c(=O)c2C1c1cccc(OC)c1OC (configuration not stated)	0.8	33	0.65	0.7	21
Nc1ccc(O)c(-c2nc3ccccc3s2)c1	0.8	34	-0.22	0.7	18
Cc1nc(C)c(C(=O)C2=C(O)C(=O)N(CCCN(C)C)C2c2ccco2)s1 (configuration not stated)	0.9	28	·	0.7	7
CCCNS(=O)(=O)c1ccc(C(=O)NCC2CCCO2)cc1 (configuration not stated)	1	25	-0.11	0.8	-3
CN(C1CCS(=O)(=O)C1)S(=O)C12CC3CC(CC(C3)C1)C2 (configuration not stated)	·	·	0.56	·	·
CCNc1nc2c(c(=O)n(Cc3ccccc3)c(=O)n2C)n1Cc1ccccc1	0.2	90*	-1.8	0.1	84*
CCN(CC)C(=O)CSc1nc2c(sc(=S)n2-c2ccccc2)c(=O)n1Cc1ccco1	0.5	67*	-6.6*	0.3	49
CCOc1ccc(OCC(=O)c2c(O)c3ccccc3oc2=O)cc1	1	91*	-2.4	0.1	-1
COc1ccccc1CN1CCN(C(=O)c2ccncc2)CC1	0.1	12	·	0.9	87*
COc1ccccc1-n1c(SCC(=O)NC2CCCCC2)nc2c(c1=O)SCC2	0.9	2	·	1	12
N#C/C(=C\c1ccc(N2CCOCC2)o1)c1ccccc1	0.9	25	-2.6	0.7	14
CCOc1ccc(-n2c(Cc3cc(=O)[nH]c(=O)[nH]3)nnc2SC(C)C(=O)OC)cc1 (configuration not stated)	1	-7	·	1.1	0
CC(C)Nc1ccc(C(CC(N)=O)NC(=O)Cc2ccc(Br)cc2)cc1[N+](=O)[O-] (configuration not stated)	·	·	-0.65	·	·
COc1cccc(-c2nc(CSCC(=O)N3CCc4ccccc43)c(C)o2)c1	1	-3	-1.6	1	2
CCN1c2cccc3cccc(c23)S1(=O)=O	0.2	i	·	6.2*	78*
COc1ccc(OCCNc2cc(N3CCOCC3)ccc2[N+](=O)[O-])cc1	0.6	63*	·	0.4	45
CCCCNC(=O)c1onc(CSc2ccc(C)c(C)c2)c1C(=O)O	0.9	83*	-2.9	0.2	14
O=C(NCCC1=CCCCC1)c1ccc(Cl)c(S(=O)(=O)Nc2ccccc2)c1	0.6	69*	-2.3	0.3	40
Cc1cc(C(=O)N/N=C/c2cccc(OC(=O)c3ccco3)c2)n[nH]1	1	16	0.099	0.8	-4
CSc1ccc(Cl)c(C(=O)OCC(=O)N2CCOCC2)c1	0.5	-67	0.0018	1.7	51*
Cc1nc(-c2ccc(NS(C)(=O)=O)cc2)cs1	1.1	3	-0.25	1	-11
